Ba/F3 V617F tox: reduced viability of JAK2V617F-dependent Ba/F3 cells, primary screen, JAK2V617F inhibitor project, cell-based, Ba/F3 EpoR-JAK2V617F, luminescence. ATP luminescence. inhibition, % at 5.6 µM. hit rate 1.1% among 220,000;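 active means inhibition above the campaign mean plus 3 SD over all tested compounds, cut at about 24% in these data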;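 further: cytokine-independent growth of Ba/F3 cells driven by EpoR plus mutant JAK2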
IEC-6 cytotox: cytotoxicity in IEC-6 intestinal epithelial cells, primary screen, cytotoxicity control for KLF5 inhibitor project, cell-based, luminescence; IEC-6 cytotoxicity, luminescence viability; inhibition, % at 5 µM; hit rate 0.78% among 290,000; AID 1825, 2009; in the data active means inhibition above about 22%
BaF3 tox: parental Ba/F3 cell viability inhibition, counter-screen for JAK2V617F inhibitor project, murine pro-B, CellTiter-Glo luminescence | CellTiter-Glo ATP luminescence | inhibition, % at 5.6 µM | hit rate 1.1% among 220,000 | AID 1486, 2009;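 active means inhibition above a per-campaign cutoff, the mean inhibition of all tested compounds plus 3 SD, cut at about 27% in these data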
aSyn 5UTR inh: MLPCN primary screen, SNCA 5' untranslated region; inhibition, % (tested at 7.5 µM); hit rate 0.82% among 300,000; AID 1813, 2009; alpha-synuclein 5'UTR reporter, inhibitor activity; in the data active means inhibition above about 60%; inconclusive means no clear call, values can overlap the other calls;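 further: H4 neuroglioblastoma cells stably carrying SNCA 5'UTR luciferase fusion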
APP transl inh: inhibitors of APP translation via 5'UTR reporter, primary screen, APP 5'UTR luciferase, SH-SY5Y cells | SH-SY5Y APP 5'UTR-luciferase reporter, luminescence | inhibition, % at 2 µM | hit rate 0.82% among 190,000 | AID 1285, 2008;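 active means inhibition above a set limit, derived from the sample mean plus 3 SD, cut at about 45% in these data; inconclusive means one replicate passes the limit while the other fails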
KLF5 inhibitor: KLF5 expression inhibitors, primary screen, DLD-1 cells, luminescence; DLD-1 KLF5 promoter-luciferase reporter; inhibition, % at 5 µM; hit rate 0.23% among 290,000; AID 1700, 2009;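 active means inhibition above a per-plate limit of that plate's mean compound inhibition plus 3 SD, cut at about 60% in these data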;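 further: higher means less KLF5 promoter-driven luciferase light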
Of the large screens only hits and unclear results are named; the others gave an inactive call. Rows were chosen to be rich in hits. Some 2.2% of all compounds tested hit in one or more screens of this group.

C/C(=N/NS(=O)(=O)c1ccc(F)cc1)c1ccc(NC(=O)c2ccc(C)o2)cc1	none
COc1ccc(CC2(CO)CCN(CC3=Cc4cc(Cl)ccc4OC3)CC2)cc1	Ba/F3 V617F tox 37, BaF3 tox 39
Cc1c(C#N)c(NC(=O)CCl)n(Cc2ccc(F)cc2)c1C	none
Cc1ccc(C(=O)N2CCN(S(=O)(=O)N3CCCCCC3)CC2)cc1	none (no result: Ba/F3 V617F tox, BaF3 tox, APP transl inh)
Cc1cc(C(=O)CCC(=O)N(C)CC(=O)Nc2ccccc2Br)c(C)s1	none (no result: Ba/F3 V617F tox, IEC-6 cytotox, BaF3 tox, APP transl inh, KLF5 inhibitor)
CC1=C(C#N)C(c2ccccc2)C2=C(N1)c1ccccc1C2=O (configuration not stated)	APP transl inh 78
CC1SCC(NC(=O)c2ccc(Cl)cc2)CS1 (configuration not stated)	BaF3 tox 46 (no result: APP transl inh)
CCOC(=O)C(=CNc1cc(C)nn1-c1ccc(C)cc1)C(=O)OCC	Ba/F3 V617F tox 23.7
CC(C)(C)NC(=O)C(c1ccncc1)N(C(=O)Cn1nnc(-c2ccc(F)cc2)n1)c1ccc(F)cc1 (configuration not stated)	BaF3 tox 81
CC1CCN(C(=O)CSC2=NS(=O)(=O)c3cc(F)ccc3N2)CC1	none (no result: Ba/F3 V617F tox, IEC-6 cytotox, BaF3 tox, APP transl inh, KLF5 inhibitor)
OC(Cn1ccnc1)c1ccc(Cl)cc1Cl (configuration not stated)	none
C=C(C)CSc1nc2ccccc2[nH]1	BaF3 tox 89
c1ccc2nc(-c3nc4ccccc4[nH]3)ccc2c1	aSyn 5UTR inh 74
CC(=O)Nc1sc(NC(=O)c2ccc([N+](=O)[O-])cc2)nc1-c1cccs1	BaF3 tox 45.7 (no result: APP transl inh)
COc1cc2c(cc1OC)C(c1cccs1)N(C(=O)C(C)C)CC2 (configuration not stated)	none
O=C(c1cc(COc2ccc3ncccc3c2)on1)N1CCCC1	none (no result: Ba/F3 V617F tox, BaF3 tox, APP transl inh)
COc1cccc(-c2nc(-c3ccccn3)no2)c1	aSyn 5UTR inh 104.1
Cc1c(C)c2ccc(OCC(=O)N(C)C)c(C)c2oc1=O	none
Cc1cccc(C)c1NC(=O)CNC(=O)c1cccnc1	none (no result: Ba/F3 V617F tox, BaF3 tox, APP transl inh)
O=C(O)CSc1nnc(-c2ccc3c(c2)OCO3)o1	none
COc1ccc(N2CCN(c3nc4cc(C)ccc4cc3C=O)CC2)cc1	none (no result: Ba/F3 V617F tox, BaF3 tox, APP transl inh)
COc1ccccc1OCCNC(=O)C1CC(=O)N(c2cccc(SC)c2)C1 (configuration not stated)	none (no result: Ba/F3 V617F tox, IEC-6 cytotox, BaF3 tox, APP transl inh, KLF5 inhibitor)
CC(NC(=O)CSc1ncccn1)c1ccc(Cl)cc1Cl (configuration not stated)	none
NCCOc1ccc(C2CCCCC2)cc1	aSyn 5UTR inh 71.4
Oc1ccc2ccccc2c1N=Nc1ccccn1	aSyn 5UTR inh 74.7, APP transl inh 83.3
CCCCNc1oc(-c2ccc(OC)cc2)nc1S(=O)(=O)c1ccccc1	none
COc1ccccc1OCC(=O)Nc1nc(C)c(C)s1	none (no result: Ba/F3 V617F tox, BaF3 tox, APP transl inh)
CCCCN(C(=O)Cc1ccc(S(=O)(=O)N2CCOCC2)s1)c1c(N)n(CCCC)c(=O)[nH]c1=O	none (no result: Ba/F3 V617F tox, IEC-6 cytotox, BaF3 tox, APP transl inh, KLF5 inhibitor)
COC(=O)c1cnc(Oc2ccc(NC(=O)NC(=O)c3c(OC)cccc3OC)cc2)cc1C(F)(F)F	aSyn 5UTR inh 74 (no result: APP transl inh)
CCOC(=O)Cn1c(=O)c(-c2cc(Br)ccc2N)nc2ccccc21	Ba/F3 V617F tox 47, BaF3 tox 88 (no result: APP transl inh)
COc1cc(C(=O)Nc2c(C(=O)O)[nH]c3ccc(Br)cc23)cc(OC)c1OC	none (no result: Ba/F3 V617F tox, BaF3 tox, APP transl inh)
COc1ccc(CNCCC(c2ccc(OC(C)C)cc2)c2ccccc2OC)cc1 (configuration not stated)	aSyn 5UTR inh 134 (no result: Ba/F3 V617F tox, BaF3 tox, APP transl inh)
CCC(=O)NC(c1ccc(OC)cc1)c1cc(Cl)c2cccnc2c1O (configuration not stated)	aSyn 5UTR inh 81, APP transl inh 64
CN(C)c1ccc(NC(=O)CSc2nc(C3CC3)nc3ccccc23)cc1	none (no result: Ba/F3 V617F tox, BaF3 tox, APP transl inh)
O=C1C(=O)N(c2nccs2)C(c2ccccc2F)/C1=C(\O)c1ccc2c(c1)OCCO2 (configuration not stated)	none (no result: Ba/F3 V617F tox, BaF3 tox, APP transl inh)
O=C(NCCC1CCCCN1S(=O)(=O)c1ccc(Cl)cc1)C(=O)NCc1ccncc1 (configuration not stated)	aSyn 5UTR inh 62 (no result: Ba/F3 V617F tox, IEC-6 cytotox, BaF3 tox, APP transl inh, KLF5 inhibitor)
N=c1ccn(Cc2cccc(Cl)c2)cc1	Ba/F3 V617F tox 88.0, BaF3 tox 66.0
O=C(CSc1nc2ncccc2[nH]1)Nc1ccccc1-c1ccccc1	none (no result: Ba/F3 V617F tox, BaF3 tox, APP transl inh)
CC(NC(=O)c1cc(COc2ccc3ncccc3c2)on1)c1ccc(F)cc1 (configuration not stated)	Ba/F3 V617F tox 31, BaF3 tox 36 (no result: APP transl inh)
O=C(NNC(=O)C(c1ccccc1)c1ccccc1)c1ccccn1	IEC-6 cytotox 54.9, aSyn 5UTR inh 72.2, APP transl inh 55.2
CCOC(=O)c1cccc(NC(=O)Nc2ccc(OCC)cc2)c1	none
COc1cc(CO)ccc1Oc1nc2ccccc2n2cnnc12	none (no result: APP transl inh)
Fc1ccc(-c2ncc3ccccn23)cc1	none
Cc1ccc(NC(=O)Cc2sc(C)nc2-c2ccc(C)cc2)cc1	BaF3 tox 39.4
CCCCn1c2c(c(=N)c3c1CCC3)CCC2	Ba/F3 V617F tox 73, BaF3 tox 63 (no result: aSyn 5UTR inh)
O/N=C/c1cc2ccccc2n1Cc1ccccc1F	none (no result: Ba/F3 V617F tox, BaF3 tox, APP transl inh)
COc1cc(C(=O)Nc2ccc3c(c2)Cc2ccccc2-3)cc(OC)c1OC	none
N#C/C(=C\c1ccc(N2CCOCC2)o1)c1ccccc1	BaF3 tox 30
CC1C/C(=C/c2ccccn2)C(=O)/C(=C/c2ccccn2)C1 (configuration not stated)	Ba/F3 V617F tox 52, BaF3 tox 73, aSyn 5UTR inh 89, APP transl inh 98
CC(C(=O)N1CCc2ccccc21)N1CCc2ccccc2C1 (configuration not stated)	BaF3 tox 41
Cc1ccc(-c2nc3cnccn3c2Nc2ccccc2)o1	none (no result: Ba/F3 V617F tox, IEC-6 cytotox, BaF3 tox, KLF5 inhibitor)
CCN(c1ccccc1)S(=O)(=O)c1ccc(OC)c(NC(=O)CNC)c1	BaF3 tox 30
CC(=O)N1CCc2cc(S(=O)(=O)NC(C(=O)NC(C)c3ccccc3)C(C)C)ccc21 (configuration not stated)	none (no result: Ba/F3 V617F tox, BaF3 tox, APP transl inh)
Cc1ccc(C2=N/C(=C\c3cccc(F)c3)C(=O)O2)cc1	none (no result: Ba/F3 V617F tox, BaF3 tox, APP transl inh)
Oc1ccc(N=Nc2ccc3c(c2)OCCO3)c2cccnc12	aSyn 5UTR inh 103.6
Cc1ccc(NC(=S)NC(=O)c2ccc(F)cc2)cc1S(=O)(=O)Nc1cccc(Cl)c1	aSyn 5UTR inh 81
CCc1ccc(NC(=O)CCNS(=O)(=O)c2cccc3nsnc23)cc1	BaF3 tox 61.5
CCSc1nccc(-c2nn(-c3ccc(C)cc3)ccc2=O)n1	Ba/F3 V617F tox 31, BaF3 tox 38 (no result: APP transl inh)
COc1ccc2nc(NC(=O)CN3CCN(C)CC3)sc2c1	none
O=C(CN1C(=O)c2ccccc2S1(=O)=O)c1ccccc1F	aSyn 5UTR inh 82 (no result: Ba/F3 V617F tox, BaF3 tox, APP transl inh)
Cn1c(=O)cc(OCCCC(=O)NC2CCCC2)c2ccccc21	Ba/F3 V617F tox 51.0, BaF3 tox 44.8
COc1ccccc1C(=O)NC(=O)Nc1nc(-c2ccccc2)cc(C(F)(F)F)n1	none (no result: APP transl inh)
CCn1c2c(c(=N)c3ccccc31)CCC2	BaF3 tox 46 (no result: APP transl inh)
